Measurements from PubChem BioAssay.
Active and inactive are the calls of the source.

Assays:
[1] = tested on: Wnt5a (protein binding on small-molecule microarray); experiment: small molecules binding Wnt5a protein – biophysical, small-molecule microarray, 635/667 nm fluorescence, primary screen (AID 1142); details: 635 nm fluorescence, higher = more signal;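 also: fluorescence read at 667 nm with signal to noise per printed feature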
[2] = ATP-based viability of Huh7 replicon cells – cell-based, CellTiter-Glo luminescence, basal, 48 h, cytotoxicity control for HCV replication inhibitor project, primary screen (AID 1143); details: higher = more signal, called active from +8 up or from −8 down;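 also: Huh7 hepatoma cells carrying a hepatitis C replication reporter with no stimulus; test concentration not given here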
[3] = basal CRE-LacZ reporter activity in PC12 – cell-based, unstimulated, primary screen (AID 1145); details: no forskolin, luminescence, 4.5 h, higher = more signal, called active from +8 up or from −8 down
[4] = forskolin-driven CRE-LacZ activity in PC12 – cell-based, CRE-LacZ reporter, forskolin-stimulated, primary screen (AID 1146); details: luminescence, 4.5 h, higher = more signal, called active from +8 up or from −8 down;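 also: PC12 cells with 6xCRE LacZ reporter stimulated by forskolin 10 µM; beta-galactosidase reporter signal reflecting CREB driven transcription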
[5] = biological target: Streptavidin (Streptomyces avidinii) (UniProt P22629); experiment: compounds binding control protein streptavidin – biophysical, small-molecule microarray, 635/667 nm fluorescence, artefact control for SMM compound annotation, primary screen (AID 1147); details: higher = more signal;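 also: signal reflects streptavidin binding to arrayed compounds as a control protein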
[6] = probe aInhba binding on compound microarray – biochemical, small-molecule microarray, 635/667 nm fluorescence, primary screen (AID 1148); details: higher = more signal;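 also: score merges 667nm spot fluorescence with signal-to-noise for antibody binding to printed compounds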
Torsin-1A (Homo sapiens) [7] = biological target: Torsin-1A (Homo sapiens) (UniProt O14656); experiment: TOR1A wild-type binding on microarray – cell lysate, small-molecule microarray, lysate, 635/667 nm, primary screen (AID 1149); details: COS7 hTOR1A-WT lysate, 635 nm fluorescence, higher = more signal
Torsin-1A (Homo sapiens) [8] = biological target: Torsin-1A (Homo sapiens) (UniProt O14656); experiment: torsin A mutant lysate binding on microarrays – cell lysate, small-molecule microarray, COS7 lysate, 635/667 nm fluorescence, primary screen (AID 1150); details: COS7 hTOR1A mutant lysate, 635 nm fluorescence, higher = more signal;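 also: score pools 667 nm emission and signal to noise measuring lysate protein binding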
[9] = tested on: Sonic hedgehog protein (Shh); experiment: Sonic hedgehog microarray binding compounds – biochemical, small-molecule microarray, 635/667 nm fluorescence, primary screen (AID 1151); details: 635 nm fluorescence, higher = more signal;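 also: Shh protein binding to compounds spotted on small-molecule microarray slides; score combines spot fluorescence intensity with signal-to-noise across triplicate slides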
[10] = optical density shifts of acrAB sulA E. coli – strain DRC41, OD650, 48 h, E. coli filamentation inducer project, primary screen (AID 1152); details: higher = more signal, called active from +8 up or from −8 down;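 also: E. coli MC1000 strain DRC41 lacking acrAB efflux pump and sulA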
[11] = probe aLefty1 binding on compound microarray – biochemical, small-molecule microarray, 635/667 nm fluorescence, primary screen (AID 1153); details: higher = more signal;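 also: score merges spot fluorescence with signal-to-noise ratio from the scanned slide images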
[12] = plasmodial surface anion channel blockers, osmotic lysis – cell-based, P. falciparum Indochina, OD700, 1 h, primary screen (AID 1154); details: P. falciparum Indochina infected RBC osmotic lysis, higher = more signal, called active from +8 up or from −8 down
[13] = plasmodial surface anion channel blockers, osmotic lysis – cell-based, P. falciparum Indochina, OD700, 2 h, primary screen (AID 1155);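 also: lysis reports solute entry through the parasite surface anion channel PSAC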; details: P. falciparum Indochina infected erythrocytes, higher = more signal, called active from +8 up or from −8 down
[14] = changes in parasitized red cell lysis, either direction – P. falciparum Indochina, OD700, 3 h, PSAC antagonist project, primary screen (AID 1156); details: P. falciparum-infected erythrocytes, osmotic lysis, higher = more signal, called active from +8 up or from −8 down
[15] = plasmodial surface anion channel blockers, osmotic lysis – cell-based, P. falciparum Indochina, OD700, 18 h, primary screen (AID 1157); details: P. falciparum Indochina infected erythrocytes, osmotic lysis OD700, 18 h; higher = more signal, called active from +8 up or from −8 down
[16] = S6 kinase pathway phospho-S6 level changes – cell-based, A549, cytoblot, luminescence, serum-stimulated, primary screen (AID 1158); details: 5 h, higher = more signal;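 also: serum-stimulated A549 lung adenocarcinoma cells; signal is phosphorylated S6 detected by cytoblot immunostaining with HRP secondary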
[17] = biological target: NADPH oxidase 2 (Homo sapiens) (UniProt P04839); experiment: compounds shifting NOX2 Amplex Red fluorescence – cell-based, HEK293-NOX2, PMA-stimulated, NOX inhibitor project, primary screen (AID 1159); details: 45 min, higher = more signal, called active from +8 up or from −8 down; also: test concentration not given here
[18] = biological target: NADPH oxidase 4 (Homo sapiens) (UniProt Q9NPH5); experiment: compounds shifting NOX4 Amplex Red fluorescence – cell-based, HEK293-NOX4, tetracycline-induced, NOX inhibitor project, primary screen (AID 1160); details: HEK293-NOX4, Amplex Red H2O2 fluorescence, 45 min; higher = more signal, called active from +8 up or from −8 down
[19] = biological target: NADPH oxidase 5 (Homo sapiens) (UniProt Q96PH1); experiment: compounds shifting NOX5 Amplex Red fluorescence – cell-based, HEK293-NOX5, NOX inhibitor project, primary screen (AID 1161); details: HEK293-NOX5, ionomycin, 45 min, higher = more signal
[20] = compound effects on lung adenocarcinoma cell viability – A549, calcein-AM fluorescence, 48 h, basal, profiling panel (AID 1162); details: higher = more signal; also: test concentration not given here

Streptavidin (Streptomyces avidinii), sequence (P22629 whole entry, looked up): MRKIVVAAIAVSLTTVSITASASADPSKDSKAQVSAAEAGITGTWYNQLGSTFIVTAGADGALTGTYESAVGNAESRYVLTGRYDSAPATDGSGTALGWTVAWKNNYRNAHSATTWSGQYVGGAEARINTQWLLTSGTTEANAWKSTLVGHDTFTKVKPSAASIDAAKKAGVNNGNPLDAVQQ
Torsin-1A (Homo sapiens), sequence (O14656 whole entry, looked up): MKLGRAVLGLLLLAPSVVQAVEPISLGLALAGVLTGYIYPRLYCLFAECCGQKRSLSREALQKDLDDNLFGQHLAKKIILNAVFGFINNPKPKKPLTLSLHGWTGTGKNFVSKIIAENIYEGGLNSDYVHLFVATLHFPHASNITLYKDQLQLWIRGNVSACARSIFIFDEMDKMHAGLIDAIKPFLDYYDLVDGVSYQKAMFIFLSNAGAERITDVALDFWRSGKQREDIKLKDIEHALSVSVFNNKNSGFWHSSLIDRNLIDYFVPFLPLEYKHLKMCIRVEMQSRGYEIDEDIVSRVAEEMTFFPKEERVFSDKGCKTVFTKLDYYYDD
NADPH oxidase 5 (Homo sapiens), sequence (Q96PH1 whole entry, looked up): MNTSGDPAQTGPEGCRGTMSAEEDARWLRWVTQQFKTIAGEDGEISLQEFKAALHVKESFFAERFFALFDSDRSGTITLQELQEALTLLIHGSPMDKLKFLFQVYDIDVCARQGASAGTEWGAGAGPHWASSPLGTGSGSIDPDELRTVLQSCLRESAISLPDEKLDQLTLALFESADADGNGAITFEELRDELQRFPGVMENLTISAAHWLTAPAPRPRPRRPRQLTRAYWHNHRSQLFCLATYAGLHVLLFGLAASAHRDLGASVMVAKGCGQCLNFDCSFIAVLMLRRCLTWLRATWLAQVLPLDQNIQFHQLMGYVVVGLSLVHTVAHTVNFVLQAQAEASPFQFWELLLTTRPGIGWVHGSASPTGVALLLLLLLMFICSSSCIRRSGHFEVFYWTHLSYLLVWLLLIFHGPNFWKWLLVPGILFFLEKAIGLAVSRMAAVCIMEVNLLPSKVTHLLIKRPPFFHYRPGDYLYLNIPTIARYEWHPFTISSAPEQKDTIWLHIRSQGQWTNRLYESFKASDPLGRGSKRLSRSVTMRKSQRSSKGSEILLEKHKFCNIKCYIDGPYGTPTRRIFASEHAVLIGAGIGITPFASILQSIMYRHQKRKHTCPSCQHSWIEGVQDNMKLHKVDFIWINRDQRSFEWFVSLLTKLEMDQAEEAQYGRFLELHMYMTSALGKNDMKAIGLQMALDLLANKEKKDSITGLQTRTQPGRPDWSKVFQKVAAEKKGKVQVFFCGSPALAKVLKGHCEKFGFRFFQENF
NADPH oxidase 4 (Homo sapiens), sequence (Q9NPH5 whole entry, looked up): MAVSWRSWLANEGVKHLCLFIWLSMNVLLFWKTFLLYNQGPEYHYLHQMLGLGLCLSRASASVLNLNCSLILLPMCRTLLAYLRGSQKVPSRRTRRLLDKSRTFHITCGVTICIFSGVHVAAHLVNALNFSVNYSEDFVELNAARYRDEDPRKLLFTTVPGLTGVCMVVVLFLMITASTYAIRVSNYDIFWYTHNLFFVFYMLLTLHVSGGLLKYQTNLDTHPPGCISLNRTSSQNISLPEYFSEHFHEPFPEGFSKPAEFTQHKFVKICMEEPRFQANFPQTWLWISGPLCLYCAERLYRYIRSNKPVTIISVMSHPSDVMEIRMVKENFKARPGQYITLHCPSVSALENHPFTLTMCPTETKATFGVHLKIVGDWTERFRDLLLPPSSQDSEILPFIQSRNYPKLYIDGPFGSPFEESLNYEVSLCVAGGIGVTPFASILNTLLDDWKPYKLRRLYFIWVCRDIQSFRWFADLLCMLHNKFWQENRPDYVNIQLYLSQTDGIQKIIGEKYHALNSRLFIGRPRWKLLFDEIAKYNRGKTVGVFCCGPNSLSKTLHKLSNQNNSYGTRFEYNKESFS
NADPH oxidase 2 (Homo sapiens), sequence (P04839 whole entry, looked up): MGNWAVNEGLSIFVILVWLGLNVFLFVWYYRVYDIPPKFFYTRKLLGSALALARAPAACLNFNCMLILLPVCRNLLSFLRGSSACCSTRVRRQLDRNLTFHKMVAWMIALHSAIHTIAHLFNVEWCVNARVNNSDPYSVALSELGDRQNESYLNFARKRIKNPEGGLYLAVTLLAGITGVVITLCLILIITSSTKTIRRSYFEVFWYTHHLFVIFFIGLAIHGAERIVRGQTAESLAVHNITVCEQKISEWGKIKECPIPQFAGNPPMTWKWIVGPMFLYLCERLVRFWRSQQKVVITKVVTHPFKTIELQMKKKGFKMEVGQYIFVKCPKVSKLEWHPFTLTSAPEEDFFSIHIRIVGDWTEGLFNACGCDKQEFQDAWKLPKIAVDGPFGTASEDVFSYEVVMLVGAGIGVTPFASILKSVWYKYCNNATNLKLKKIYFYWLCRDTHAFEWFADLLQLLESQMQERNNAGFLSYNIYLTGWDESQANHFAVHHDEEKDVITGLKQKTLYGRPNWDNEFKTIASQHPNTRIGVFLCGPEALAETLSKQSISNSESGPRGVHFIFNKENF

Compound	composite z-score [1]	z-score [2]	z-score [3]	z-score [4]	composite z-score [5]	composite z-score [6]	composite z-score (Torsin-1A (Homo sapiens) [7])	composite z-score (Torsin-1A (Homo sapiens) [8])	composite z-score [9]	z-score [10]	composite z-score [11]	z-score [12]	z-score [13]	z-score [14]	z-score [15]	z-score [16]	z-score [17]	z-score [18]	z-score [19]	z-score [20]
C=C(COC)C(=O)CC[C@H](OC(=O)c1cccnc1)c1cccc(OCCO)c1	1	-0.365 (inactive)	6.86 (inactive)	0.309 (inactive)	-0.347	0.345	2.35	0.0556	2.06	1.05 (inactive)	0.75	10.4 (active)	1.47 (inactive)	0.934 (inactive)	0.577 (inactive)	-0.597	0.936 (inactive)	0.743 (inactive)	-1.3	0.18
C=CCC(OC(C)=O)[C@@H]1[C@@H](N(Cc2ccc(-c3ccccc3)cc2)C(=O)c2ccc(-c3ccccc3)cc2)c2cc(OCCCO)ccc2N1C(=O)c1ccc(-c2ccccc2)cc1 (stereo not given in full)	0.144	0.534 (inactive)	-0.0247 (inactive)	-0.426 (inactive)	0.222	0.0439	0.276	0.0533	0.107	2.03 (inactive)	-0.0088	0.568 (inactive)	0.712 (inactive)	-0.181 (inactive)	0.0154 (inactive)	0.531	0.844 (inactive)	0.967 (inactive)	1.17	0.444
CCN(CC)c1ccc(N2CC=CC34O[C@@H]5C=CCOC(=O)[C@@H]5[C@H]3C(=O)N(C(CO)C(C)C)[C@@H]4C2=O)cc1 (stereo not given in full)	-0.191	-0.524 (inactive)	0.471 (inactive)	0.6 (inactive)	-0.258	-0.391	-0.156	-0.701	0.0806	1.38 (inactive)	0.189	-0.185 (inactive)	-0.262 (inactive)	1.21 (inactive)	0.135 (inactive)	-0.369	0.787 (inactive)	0.196 (inactive)	1.23	-0.0755
[N-]=[N+]=NCc1ccccc1C[C@]1(C(=O)NCc2ccccc2)N=C(c2ccc(OCCCO)cc2)O[C@H]1c1ccccc1	0.46	-4.02 (inactive)	1.11 (inactive)	-1.14 (inactive)	0.532	0.216	-0.265	0.765	-0.948	1.78 (inactive)	0.832	10.9 (active)	1.53 (inactive)	3.76 (inactive)	-0.605 (inactive)	1.09	-0.425 (inactive)	1.24 (inactive)	0.0397	-2.79
